PubChem BioAssay (NCI)
About 79,000 compounds went through this panel and 15% of them were active in at least one assay; those are over-represented in the sample as a whole. Rule as the data show it: active = growth inhibition above about 70%; inactive = the rest.

How the values were obtained:
[1] = NCI Yeast Anticancer Drug Screen. Data for the rad50 strain (AID 155);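 also: 0% = growth of vehicle-only cultures of the same strain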; conditions: S. cerevisiae rad50 strain growth inhibition; at 50.0 µM; hits give high values
How it was run: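 Growth of the mutant yeast was measured after compound exposure and referenced to vehicle-treated cultures.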

[2] = NCI Yeast Anticancer Drug Screen. Data for the mec2-1 strain (AID 157); conditions: S. cerevisiae mec2-1 strain, at 50.0 µM, hits give high values
How it was run: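 Cells of the genetically defined mec2-1 yeast strain are incubated with test compound. Inhibition of growth is calculated against vehicle-treated controls.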

[3] = NCI Yeast Anticancer Drug Screen. Data for the sgs1 mgt1 strain (AID 161);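 also: 0% = growth of cultures given vehicle only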; conditions: S. cerevisiae sgs1 mgt1 strain, at 50.0 µM, hits give high values
How it was run: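 Genetically altered yeast, compound exposure, growth inhibition relative to vehicle.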

[4] = NCI Yeast Anticancer Drug Screen. Data for the cln2 rad14 strain (AID 165);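 also: 0% = growth equal to vehicle treated cultures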; conditions: S. cerevisiae cln2 rad14 strain, at 50.0 µM, hits give high values
How it was run: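 The screen exposed genetically defined yeast (cln2 rad14) to test compounds and scored growth inhibition relative to vehicle-treated controls.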

[5] = NCI Yeast Anticancer Drug Screen. Data for the bub3 strain (AID 167); conditions: S. cerevisiae bub3 mutant strain, at 50.0 µM, hits give high values
How it was run: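 Whole-cell yeast assay. The mutant strain was incubated with compounds, and growth inhibition was determined by comparison with vehicle-treated cells.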

[6] = NCI Yeast Anticancer Drug Screen. Data for the mlh1 rad18 strain (AID 175); conditions: S. cerevisiae mlh1 rad18 strain growth inhibition; at 50.0 µM; hits give high values
How it was run: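 Compound-treated yeast growth, normalised to vehicle controls. Strain bears defined DNA repair mutations.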

Measured: growth inhibition

Cc1cc(S(=O)(=O)Nc2nc(N)n(C)n2)c(S)cc1Cl
inactive: [1] -19.1% | [2] -18.3% | [3] -3.3% | [4] -3.1% | [5] -29.2% | [6] -1.85%

Cc1ccc(S(=O)(=O)CC(=O)CC(=O)C(=O)Nc2ccc(C)cc2C)cc1
inactive: [1] 2.15% | [2] -9.2% | [3] -21.1% | [4] 2% | [5] -8.55% | [6] 12.8%

COC(=O)c1sc(C(=O)OC)c2c1CS(=O)C2
inactive: [1] -10.3% | [2] 2.1% | [3] 10.1% | [4] 30% | [5] 5.45% | [6] 42.2%

OC1(c2ccccc2)c2ccccc2Oc2cc(Cl)ccc21 (stereo not given)
inactive: [1] 9.4% | [2] -0.85% | [3] 2.8% | [4] 10.3% | [5] 2.15% | [6] 45.8%

COC(=O)CCc1c(C)[nH]c(C(=O)OC(C)(C)C)c1C
inactive: [1] -9.45% | [2] 9.3% | [3] -10.9% | [4] 14.9% | [5] -4.05% | [6] -3.05%

Cc1nc([N+](=O)[O-])cn1CC(=N)N
inactive: [1] -23% | [2] -28.8% | [3] -16.1% | [4] -5.15% | [5] -25.6% | [6] -38.7%

CCOC(=O)CC(C#N)C(C)C(=O)OCC (stereo not given)
inactive: [1] 2.3% | [2] 1.3% | [3] 0.4% | [4] 6.5% | [5] 0.9% | [6] -0.35%

Cc1nc2ccc(Cl)cc2c(-n2ccnc2)c1CCn1ccnc1
inactive: [1] -11.6% | [2] -4.6% | [3] -3.55% | [4] -0.5% | [5] 9.25% | [6] -3.7%

COc1ccc(N2C(=O)C3C=CC(n4[nH]c(=O)n(Cc5ccccc5)c4=O)CC3C2=O)cc1 (stereo not given)
inactive: [1] 6.6% | [2] 1.8% | [3] -0.9% | [4] -20.9% | [5] 8.4% | [6] -25.6%

Nc1nc2c(nnn2C2OC(CO)C(O)C2O)c(=O)[nH]1 (stereo not given)
inactive: [1] -4.6% | [2] 5.65% | [3] -5.3% | [4] -37.5% | [5] -16.8% | [6] 9.45%

C=CC(C)C(C)C (stereo not given)
inactive: [1] 3.15% | [2] 0.4% | [3] -7.55% | [4] 4.3% | [5] 8.65% | [6] -4.8%

COc1ccc(CCNC(=O)c2ccc(CSc3ccc(Cl)cc3)o2)cc1OC
inactive: [1] 34.5% | [2] 24.1% | [3] 37.6% | [4] 50.5% | [5] 42.8% | [6] 25.1%

CC(=O)CC(=O)Nc1ccc(C)c(C)c1
inactive: [1] -4.6% | [2] 2.15% | [3] 10% | [4] 7.95% | [5] 40% | [6] 12.5%

CC1(C)C=Cc2c(ccc(C(=O)Cc3ccccc3)c2O)O1
inactive: [1] 24.1% | [2] 17.4% | [3] 26.4% | [4] -8.1% | [5] 16% | [6] 23.1%

NC(=O)NC(c1ccc(O)cc1)c1cc2c(cc1O)OCO2 (stereo not given)
inactive: [1] -4% | [2] 1.9% | [3] -11.8% | [4] -36.8% | [5] 5.75% | [6] -0.55%

O=C(O)CCS(=O)(=O)CCC(=O)O
inactive: [1] -8.4% | [2] 0.8% | [3] -21.4% | [4] -30% | [5] 8.6% | [6] 22.8%

CC(CCOCC1CO1)OCC1CO1 (stereo not given)
inactive: [1] 13.8% | [2] -17.4% | [3] 3.85% | [4] 14.8% | [5] -17.5% | [6] 22.6%

COc1ccc(/C=C/c2onc3c(=O)n(C)nc(-c4ccccc4)c23)cc1
inactive: [1] -22.4% | [2] -25.1% | [3] -9.2% | [4] -11.4% | [5] -2.55% | [6] -26.2%

CCc1c(COC(=O)NC)c(COC(=O)NC)cc2c1[nH]c1ccccc12
inactive: [1] -16.6% | [2] -1.95% | [3] -2.95% | [4] -16.4% | [5] -41% | [6] -14.6%

CCCNC(=O)N(CCC)S(=O)(=O)c1ccc(Cl)cc1
inactive: [1] -6.85% | [2] 8.45% | [3] 12.3% | [4] 24.6% | [5] 22.7% | [6] 25.6%

COC(=O)c1[nH]c(C)c(C(=O)OC)c1C
inactive: [1] -8.5% | [2] -27.7% | [3] -3.1% | [4] -5% | [5] -13.2% | [6] -12.8%

O=C1c2cccc3cccc(c23)C(=O)N1C(Cc1ccccc1)c1ccccc1 (stereo not given)
inactive: [1] -15.5% | [2] -49.4% | [3] -15.1% | [4] -4.2% | [5] -37.8% | [6] -31.1%

O=C(O)CSCc1cc2c(O)c(c1)Cc1cc(CSCC(=O)O)cc(c1O)Cc1cc(CSCC(=O)O)cc(c1O)Cc1cc(CSCC(=O)O)cc(c1O)C2
inactive: [1] -6.9% | [2] -5.6% | [3] -6.55% | [4] 14.7% | [5] 43.8% | [6] -0.1%

CCCCCCCC(=O)Oc1cccc(C)c1
inactive: [1] -0.9% | [2] -3.3% | [3] -8.6% | [4] -10.3% | [5] -7.35% | [6] 2.2%

O=C(Nc1ccccc1)c1cc2cc(N=Nc3ccc(Br)cc3)ccc2oc1=O
inactive: [1] 4.2% | [2] -4.7% | [3] -0.4% | [4] 16.1% | [5] -17.1% | [6] -13.1%

CC(=O)CC(=O)NCc1ccccc1
inactive: [1] 10.7% | [2] -15.9% | [3] 25% | [4] 17.2% | [5] 1.55% | [6] 5.15%

COC(=O)CC(NC(=O)C(Cc1ccccc1)NC(=O)OCc1ccccc1)C(=O)O (stereo not given)
inactive: [1] 31.5% | [2] 9.15% | [3] 18.2% | [4] 11.7% | [5] 2.1% | [6] 23.1%

NC1(N)ON(c2ccc(C=O)cc2)C(c2ccc([N+](=O)[O-])cc2)S1 (stereo not given)
inactive: [1] 18.3% | [2] 8.45% | [3] 11% | [4] 16.3% | [5] -0.7% | [6] 16.7%

c1ccc(-c2cnc3cccnc3n2)cc1
inactive: [1] -2.1% | [2] -24.7% | [3] -19.2% | [4] -36.5% | [5] -10.1% | [6] -12.6%

CCN(CC)CCSc1ccnc2cc(Cl)ccc12
inactive: [1] 16.3% | [2] 23.1% | [3] 52.8% | [4] 47.5% | [5] 36% | [6] 21.8%

Cc1cc(C)c(F)c(C)c1N
inactive: [1] -32.5% | [2] 17.6% | [3] -22% | [4] -19.4% | [5] -22.1% | [6] -4.3%

CN(C)C(=O)Nc1ccc2c(c1)OCO2
inactive: [1] 0.8% | [2] 8.6% | [3] -1.4% | [4] -31.9% | [5] -13.2% | [6] 9.45%

O=C(O)C1OCOC2C(CO)OCOC12 (stereo not given)
inactive: [1] 11.8% | [2] -5.35% | [3] 17% | [4] -29.9% | [5] -3.6% | [6] 11.1%

CCOC(=O)c1c(/N=C/c2ccc(N(C)C)cc2)sc2c1CCCC2
inactive: [1] 14.2% | [2] 13.8% | [3] 17.3% | [4] 23.6% | [5] 17.8% | [6] 5.85%

COc1ccc(NC(C)=O)cc1[N+](=O)[O-]
inactive: [1] -4.6% | [2] -7.7% | [3] -1.7% | [4] -13.3% | [5] -18.3% | [6] 6.15%

O=C(O)C(CO)c1ccccc1 (stereo not given)
inactive: [1] 0.15% | [2] -1.3% | [3] -4.55% | [4] -4.65% | [5] 10.6% | [6] -2.75%

c1ccc(CC2(Cc3ccccc3)SCCS2)cc1
inactive: [1] -11.7% | [2] 8.45% | [3] 6.55% | [4] 1.15% | [5] -0.6% | [6] -6.05%

CC1CCC2OC23C(=O)C2OC2C(C(C)(C)O)C13C (stereo not given)
inactive: [1] -3.25% | [2] -2.35% | [3] -10.7% | [4] 2.5% | [5] 5.65% | [6] 12.8%

CNc1nc(SC)nc2[nH]ncc12
inactive: [1] 7.1% | [2] -9.2% | [3] 2.45% | [4] -3.2% | [5] 23% | [6] 2.05%

CC(C)[Si]1(C(C)C)N([Si](C)(C)F)[Si](C(C)C)(C(C)C)N1[Si](C)(C)F
inactive: [1] 7.7% | [2] 6.25% | [3] -3.05% | [4] 21% | [5] -4.45% | [6] 26.2%
